Screening data (PubChem BioAssay)
Shown is part of a subset that was picked to be rich in hits.
miR-122 inh = miR-122 suppressors via Renilla sensor increase, primary screen, cell-based, Huh7 psiCHECK-miR122, Renilla luciferase, single point | activation, % at 12.5 µM | 340,000 compounds, 0.14% hits | 48 h | AID 623901, 2012;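 active = mean activation of 30% or more, with every replicate also reaching 30%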;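 note: higher luciferase signal means stronger suppression of miR-122 activity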
A number is an active result.

`CCCCN(CCCC)C(=O)CN(C)S(=O)(=O)c1ccc2c(c1)n(C)c(=O)c(=O)n2C` gave miR-122 inh 50.
For C[C@H](CO)N1C[C@H](C)[C@@H](CN(C)CC2CCCCC2)OCCCC[C@H](C)Oc2ccc(NC(=O)Nc3cccc4ccccc34)cc2C1=O the results were miR-122 inh 34.
`C[C@H]1CN([C@@H](C)CO)S(=O)(=O)c2ccc(C#CC(C)(C)O)cc2O[C@@H]1CN(C)CC1CC1` gave miR-122 inh inactive.
Screening C[C@H](O)C#Cc1ccc2c(c1)O[C@@H](CN(C)C(=O)c1ccncc1)[C@H](C)CN([C@@H](C)CO)S2(=O)=O returned miR-122 inh inactive.
`CCC1=Nc2cc(C(=O)NCc3ccco3)ccc2Sc2ccc(C)cc21` gave miR-122 inh inactive.
Cc1ccc(S(=O)(=O)N(C)C[C@@H]2Oc3ncc(C#CCC(C)C)cc3C(=O)N([C@H](C)CO)C[C@@H]2C)cc1 was read as miR-122 inh inactive.
C[C@@H]1CN([C@@H](C)CO)C(=O)c2cc(C#CC3CC3)cnc2O[C@@H]1CN(C)C was read as miR-122 inh inactive.
Screening CSc1cccc(NS(=O)(=O)c2ccccc2)c1 returned miR-122 inh 35.5.
For CCOC(=O)CSc1nc2ccccc2c(=O)n1CC1CCC(C(=O)NCc2ccco2)CC1 (stereo unspecified) the results were miR-122 inh inactive.
CO[C@H]1CN(C)C(=O)c2cc(NC(=O)NC(C)C)ccc2OC[C@H](C)N(C(=O)NC(C)C)C[C@@H]1C was read as miR-122 inh inactive.
Screening CC(=O)N(C)C[C@@H]1Oc2cc(C#C[C@H](C)O)ccc2S(=O)(=O)N([C@@H](C)CO)C[C@H]1C returned miR-122 inh inactive.
Screening C[C@@H]1CN([C@@H](C)CO)S(=O)(=O)c2ccc(-c3ccncc3)cc2O[C@H]1CN(C)C(=O)Nc1ccc(F)cc1 returned miR-122 inh inactive.
Screening CO[C@H]1CN(C)C(=O)c2ccc(NS(=O)(=O)c3ccc(C)cc3)cc2OC[C@H](C)N(C)C[C@H]1C returned miR-122 inh inactive.
For N#CCc1c(C#N)c(N)nc(N2CCN(S(=O)(=O)c3ccccc3)CC2)c1C#N the results were miR-122 inh 36.
For C[C@@H]1CN([C@@H](C)CO)S(=O)(=O)c2ccc(C#Cc3cccnc3)cc2O[C@@H]1CN(C)CC1CCOCC1 the results were miR-122 inh inactive.
Screening C[C@@H]1CCCCO[C@@H](CN(C)CC2CCCCC2)[C@@H](C)CN([C@@H](C)CO)C(=O)c2cc(NC(=O)Nc3cccc4ccccc34)ccc2O1 returned miR-122 inh 31.
For CC(=O)N(C)C[C@H]1[C@H](c2ccc(-c3cccnc3)cc2)[C@@H](CO)N1C(=O)C1CC1 the results were miR-122 inh inactive.
`C[C@@H]1CN([C@@H](C)CO)C(=O)c2cc(C#CC3(O)CCCC3)cnc2O[C@@H]1CN(C)C(=O)Cc1ccccc1` gave miR-122 inh inactive.
Screening C[C@H]1CN([C@@H](C)CO)C(=O)c2cc(C#Cc3ccccc3F)cnc2O[C@@H]1CN(C)C(=O)C1CCOCC1 returned miR-122 inh inactive.
`C[C@H]1CN([C@@H](C)CO)S(=O)(=O)c2ccc(Br)cc2O[C@@H]1CN(C)S(C)(=O)=O` gave miR-122 inh inactive.
COCC#Cc1cnc2c(c1)C(=O)N([C@H](C)CO)C[C@H](C)[C@H](CN(C)C(=O)Nc1c(C)noc1C)O2 was read as miR-122 inh inactive.
For COCC(=O)N(C)C[C@H]1Oc2ncc(C#Cc3ccncc3)cc2C(=O)N([C@@H](C)CO)C[C@@H]1C the results were miR-122 inh inactive.
C[C@H](CO)N1C[C@H](C)[C@@H](CN(C)C)Oc2cc(C#C[C@@H](C)O)ccc2S1(=O)=O was read as miR-122 inh inactive.
C[C@H](CO)N1C[C@H](C)[C@H](CN(C)Cc2ccccc2C(=O)O)Oc2ncc(C3=CCCCC3)cc2C1=O was read as miR-122 inh inactive.
For O=C(Cn1c(=O)c2ccccc2n(CC(=O)N2CCCCC2)c1=O)N1CCCCC1 the results were miR-122 inh 60.
For CO[C@@H]1CN(C)C(=O)c2cc(NC(=O)Cc3ccccc3)ccc2OC[C@H](C)N(C)C[C@@H]1C the results were miR-122 inh inactive.
`C[C@H]1CN([C@@H](C)CO)S(=O)(=O)c2ccc(-c3ccc(C(=O)N(C)C)cc3)cc2O[C@H]1CN(C)C(=O)Cc1ccccn1` gave miR-122 inh inactive.
O=S(=O)(c1ccccc1F)N1CC[C@@H]2[C@@H](CO)Nc3ccc(-c4ccc(F)cc4)cc3[C@@H]21 was read as miR-122 inh inactive.
For C[C@H]1CN([C@@H](C)CO)C(=O)c2cc(-c3ccc(F)cc3)cnc2O[C@@H]1CN(C)Cc1ccccn1 the results were miR-122 inh inactive.
`CC(=O)NC(c1ccc(C)cc1)c1cc(Cl)c2cccnc2c1O` (stereo unspecified) gave miR-122 inh 31.
Screening C[C@H]1CN([C@@H](C)CO)C(=O)c2cc(-c3cccc(F)c3)cnc2O[C@@H]1CN(C)C(=O)c1cccc(F)c1 returned miR-122 inh inactive.
For C/C=C/c1ccc2c(c1)O[C@@H](CN(C)CCC)[C@@H](C)CN([C@H](C)CO)S2(=O)=O the results were miR-122 inh inactive.
Screening COc1ccccc1C#Cc1ccc2c(c1)O[C@H](CN(C)Cc1cccnc1)[C@H](C)CN([C@@H](C)CO)S2(=O)=O returned miR-122 inh 39.
`CO[C@H]1CN(C)C(=O)c2cc(NS(=O)(=O)CC(F)(F)F)ccc2OC[C@@H](C)N(C)C[C@H]1C` gave miR-122 inh inactive.
C[C@@H]1CN([C@@H](C)CO)C(=O)c2cc(C#CC3(O)CCCC3)cnc2O[C@H]1CN(C)Cc1cncnc1 was read as miR-122 inh inactive.
`C[C@@H]1CN([C@H](C)CO)C(=O)c2cc(C#CC3CCCC3)cnc2O[C@H]1CN(C)C(=O)C1CCC1` gave miR-122 inh inactive.
CO[C@@H]1CN(C)C(=O)c2ccc(NS(=O)(=O)c3ccc(C)cc3)cc2OC[C@@H](C)N(C)C[C@H]1C was read as miR-122 inh inactive.
`C[C@@H]1CN([C@@H](C)CO)S(=O)(=O)c2ccc(-c3ccc(C(=O)N(C)C)cc3)cc2O[C@H]1CN(C)C` gave miR-122 inh inactive.
`C[C@@H]1CN([C@H](C)CO)C(=O)c2cc(C#Cc3ccccn3)cnc2O[C@@H]1CN(C)C(=O)CCN1CCCCC1` gave miR-122 inh inactive.
For COc1ccccc1C#Cc1ccc2c(c1)O[C@H](CN(C)Cc1cncnc1)[C@@H](C)CN([C@@H](C)CO)S2(=O)=O the results were miR-122 inh inactive.
For COc1cccc(C#Cc2ccc3c(c2)O[C@@H](CN(C)C(=O)CN2CCOCC2)[C@H](C)CN([C@H](C)CO)S3(=O)=O)c1 the results were miR-122 inh inactive.
`C[C@@H]1CN([C@@H](C)CO)C(=O)c2cc(C3=CCCCC3)cnc2O[C@@H]1CN(C)Cc1cccc(F)c1` gave miR-122 inh inactive.
`COc1ccccc1S(=O)(=O)Nc1cccc(S(=O)(=O)N2CCCC2)c1` gave miR-122 inh inactive.
For CCCNC(=O)N(C)C[C@H]1Oc2cc(Br)ccc2S(=O)(=O)N([C@H](C)CO)C[C@@H]1C the results were miR-122 inh inactive.
Screening CCCCCCCCCn1c2c(c(=N)c3c1CCC3)CCC2 returned miR-122 inh 47.1.
CCC(=O)N(C)C[C@H]1Oc2cc(C#C[C@@H](C)O)ccc2S(=O)(=O)N([C@@H](C)CO)C[C@@H]1C was read as miR-122 inh inactive.
